Experiments:
[1] = system: U-2932; assay: growth inhibition by drug alone (1 - RLU/untreated control) (fraction); higher = stronger inhibition; conditions: 177Lu-lilotomab satetraxetan 0 ug/ml
Method in brief: (§1)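 With or without 18 h pretreatment by a radiolabelled anti-CD37 antibody conjugate (~600 MBq/mg; 0.5 µg/ml RIVA, 1 µg/ml U-2932), RIVA and U-2932 cells were washed and plated at 3,000 cells/well. Pre-printed compound doses were 10/100 nM for RIVA and 10/1,000 nM for U-2932. Growth inhibition uses RealTime-Glo RLU relative to the untreated no-drug wells. The calculation is 1 − RLU/mean of 48 such wells per plate, with reads daily from day 3 after 1 h at 37°C.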

[2] = system: RIVA; assay: as above; conditions: 177Lu-lilotomab satetraxetan 0 ug/ml
Method in brief: as §1

[3] = system: U-2932; assay: growth inhibition by drug plus 177Lu-lilotomab satetraxetan (1 - RLU/untreated control) (fraction); higher = stronger inhibition; conditions: 177Lu-lilotomab satetraxetan 1 ug/ml
Method in brief: as §1

[4] = system: RIVA; assay: as above; conditions: 177Lu-lilotomab satetraxetan 0.5 ug/ml
Method in brief: as §1

Row | Compound | growth inhibition by drug alone ([1]; 10 nM, time (day): 3) | growth inhibition by drug alone ([1]; 10 nM, time (day): 4) | growth inhibition by drug alone ([1]; 10 nM, time (day): 5) | growth inhibition by drug alone ([1]; 10 nM, time (day): 6) | growth inhibition by drug alone ([1]; 1000 nM, time (day): 3) | growth inhibition by drug alone ([1]; 1000 nM, time (day): 4) | growth inhibition by drug alone ([1]; 1000 nM, time (day): 5) | growth inhibition by drug alone ([1]; 1000 nM, time (day): 6) | growth inhibition by drug alone ([2]; 10 nM, time (day): 3) | growth inhibition by drug alone ([2]; 10 nM, time (day): 4) | growth inhibition by drug alone ([2]; 10 nM, time (day): 5) | growth inhibition by drug alone ([2]; 10 nM, time (day): 6) | growth inhibition by drug alone ([2]; 100 nM, time (day): 3) | growth inhibition by drug alone ([2]; 100 nM, time (day): 4) | growth inhibition by drug alone ([2]; 100 nM, time (day): 5) | growth inhibition by drug alone ([2]; 100 nM, time (day): 6) | growth inhibition by drug plus 177Lu-lilotomab satetraxetan ([3]; 10 nM, time (day): 3) | growth inhibition by drug plus 177Lu-lilotomab satetraxetan ([3]; 10 nM, time (day): 4) | growth inhibition by drug plus 177Lu-lilotomab satetraxetan ([3]; 10 nM, time (day): 5) | growth inhibition by drug plus 177Lu-lilotomab satetraxetan ([3]; 10 nM, time (day): 6) | growth inhibition by drug plus 177Lu-lilotomab satetraxetan ([3]; 1000 nM, time (day): 3) | growth inhibition by drug plus 177Lu-lilotomab satetraxetan ([3]; 1000 nM, time (day): 4) | growth inhibition by drug plus 177Lu-lilotomab satetraxetan ([3]; 1000 nM, time (day): 5) | growth inhibition by drug plus 177Lu-lilotomab satetraxetan ([3]; 1000 nM, time (day): 6) | growth inhibition by drug plus 177Lu-lilotomab satetraxetan ([4]; 10 nM, time (day): 3) | growth inhibition by drug plus 177Lu-lilotomab satetraxetan ([4]; 10 nM, time (day): 4) | growth inhibition by drug plus 177Lu-lilotomab satetraxetan ([4]; 10 nM, time (day): 5) | growth inhibition by drug plus 177Lu-lilotomab satetraxetan ([4]; 10 nM, time (day): 6) | growth inhibition by drug plus 177Lu-lilotomab satetraxetan ([4]; 100 nM, time (day): 3) | growth inhibition by drug plus 177Lu-lilotomab satetraxetan ([4]; 100 nM, time (day): 4) | growth inhibition by drug plus 177Lu-lilotomab satetraxetan ([4]; 100 nM, time (day): 5) | growth inhibition by drug plus 177Lu-lilotomab satetraxetan ([4]; 100 nM, time (day): 6)
1 | CC(=O)Nc1cccc(-n2c(=O)n(C3CC3)c(=O)c3c(Nc4ccc(I)cc4F)n(C)c(=O)c(C)c32)c1 | 0.103 | 0.0992 | 0.0497 | 0.109 | 0.311 | 0.328 | 0.215 | 0.243 | 0.0319 | 0.00936 | -0.0739 | -0.235 | 0.213 | 0.171 | 0.0872 | -0.0469 | 0.124 | 0.133 | 0.11 | 0.234 | 0.319 | 0.326 | 0.258 | 0.328 | 0.463 | 0.488 | 0.477 | 0.465 | 0.507 | 0.487 | 0.455 | 0.407
2 | COc1cc(Nc2ncc3c(n2)-c2ccc(Cl)cc2C(c2c(F)cccc2OC)=NC3)ccc1C(=O)O [MLN8237 (Alisertib)] | 0.00882 | -0.00518 | -0.0513 | -0.269 | 0.101 | 0.128 | 0.153 | 0.291 | -0.00668 | -0.0776 | -0.136 | -0.266 | 0.624 | 0.553 | 0.569 | 0.599 | 0.0071 | 0.0562 | 0.0508 | 0.126 | 0.21 | 0.278 | 0.316 | 0.459 | 0.398 | 0.551 | 0.559 | 0.572 | 0.754 | 0.81 | 0.845 | 0.873
3 | Cc1ccc(F)c(NC(=O)Nc2ccc(-c3cccc4[nH]nc(N)c34)cc2)c1 [Linifanib (ABT-869)] | 0.0297 | 0.0175 | -0.00657 | 0.043 | 0.133 | 0.146 | 0.103 | 0.0811 | -0.11 | -0.109 | -0.157 | -0.289 | 0.0372 | 0.000859 | -0.0495 | -0.102 | 0.0166 | 0.0206 | 0.0473 | 0.197 | 0.0768 | 0.108 | 0.147 | 0.253 | 0.454 | 0.546 | 0.574 | 0.585 | 0.515 | 0.54 | 0.546 | 0.517
4 | COc1c(C)cnc(Cn2cnc3c(Cl)nc(N)nc32)c1C | 0.137 | 0.0945 | 0.017 | -0.0336 | 0.935 | 0.979 | 0.986 | 0.987 | -0.00355 | 0.0266 | -0.0608 | -0.277 | 0.0172 | 0.0454 | 0.0061 | -0.105 | -0.00351 | 0.0579 | 0.0581 | 0.132 | 0.949 | 0.985 | 0.988 | 0.989 | 0.511 | 0.587 | 0.6 | 0.607 | 0.471 | 0.569 | 0.584 | 0.597
5 | CCCCCCCc1ccc(CCc2cccc(O)c2C(=O)O)cc1 | -0.00199 | -0.0102 | -0.0455 | -0.106 | 0.0439 | 0.0243 | -0.0103 | 0.0409 | -0.000498 | -0.0468 | -0.0726 | -0.153 | -0.176 | -0.164 | -0.186 | -0.241 | -0.0136 | 0.0406 | 0.0811 | 0.11 | 0.0189 | 0.0723 | 0.084 | 0.179 | 0.588 | 0.59 | 0.619 | 0.624 | 0.545 | 0.607 | 0.62 | 0.624
6 | C[C@H](NC(=O)Cc1cc(F)cc(F)c1)C(=O)N[C@H](C(=O)OC(C)(C)C)c1ccccc1 | -0.0234 | -0.0325 | -0.047 | -0.000319 | -0.0711 | -0.073 | -0.0673 | -0.0373 | -0.112 | -0.175 | -0.192 | -0.264 | -0.299 | -0.293 | -0.297 | -0.351 | -0.0297 | 0.0223 | 0.0667 | 0.147 | -0.025 | 0.0181 | 0.0285 | 0.158 | 0.498 | 0.535 | 0.549 | 0.545 | 0.341 | 0.426 | 0.437 | 0.445
7 | Cc1[nH]c(/C=C2\C(=O)Nc3ccc(S(=O)(=O)Cc4c(Cl)cccc4Cl)cc32)c(C)c1C(=O)N1CCC[C@@H]1CN1CCCC1 | -0.0448 | -0.0348 | -0.136 | -0.363 | -0.15 | -0.0937 | -0.118 | -0.0292 | -0.0942 | -0.161 | -0.228 | -0.375 | -0.272 | -0.354 | -0.323 | -0.456 | -0.098 | -0.0543 | -0.04 | 0.0103 | -0.291 | -0.156 | -0.125 | -0.00631 | 0.279 | 0.438 | 0.464 | 0.487 | 0.246 | 0.384 | 0.381 | 0.376
8 | S=C(NCc1ccc2c(c1)OCO2)N1CCN(c2ncnc3c2oc2ccccc23)CC1 [Amuvatinib (MP-470)] | 0.138 | 0.0926 | -0.0674 | -0.0914 | 0.459 | 0.471 | 0.474 | 0.434 | 0.0683 | 0.0587 | 0.0228 | -0.162 | 0.05 | 0.0617 | 0.0713 | 0.0541 | 0.0425 | 0.101 | 0.162 | 0.177 | 0.465 | 0.477 | 0.498 | 0.561 | 0.627 | 0.668 | 0.684 | 0.68 | 0.641 | 0.642 | 0.661 | 0.677
9 | CNC(=O)[C@@H](NC(=O)[C@H](CC(C)C)[C@H](O)C(=O)NO)C(C)(C)C [Marimastat] | -0.0984 | -0.0992 | -0.103 | -0.269 | -0.124 | -0.117 | -0.167 | -0.336 | -0.274 | -0.343 | -0.475 | -0.556 | -0.508 | -0.486 | -0.476 | -0.599 | -0.127 | -0.0607 | 0.00218 | 0.096 | -0.0404 | -0.014 | 0.0136 | 0.157 | 0.34 | 0.438 | 0.469 | 0.492 | 0.34 | 0.431 | 0.449 | 0.457
10 | CN[C@@H](C)C(=O)N[C@H]1CN(C(=O)CC(C)C)CC[C@H]2CC[C@@H](C(=O)NC(c3ccccc3)c3ccccc3)N2C1=O | 0.0554 | 0.0151 | -0.0459 | -0.197 | -0.059 | -0.0374 | -0.0798 | -0.0575 | 0.00534 | -0.116 | -0.171 | -0.417 | -0.168 | -0.227 | -0.25 | -0.406 | -0.0234 | -0.00591 | 0.0157 | 0.0545 | -0.0193 | 0.0475 | 0.055 | 0.159 | 0.456 | 0.56 | 0.581 | 0.599 | 0.456 | 0.551 | 0.567 | 0.544
11 | CCC1=C[C@@H]2CN(C1)Cc1c([nH]c3ccccc13)[C@@](C(=O)OC)(c1cc3c(cc1OC)N(C)[C@H]1[C@@](O)(C(=O)OC)[C@H](OC(C)=O)[C@]4(CC)C=CCN5CC[C@]31[C@@H]54)C2 [Vinorelbine (Navelbine)] | 0.571 | 0.587 | 0.595 | 0.614 | 0.971 | 0.976 | 0.98 | 0.983 | 0.907 | 0.914 | 0.922 | 0.926 | 0.949 | 0.964 | 0.968 | 0.972 | 0.489 | 0.544 | 0.598 | 0.621 | 0.975 | 0.98 | 0.983 | 0.988 | 0.928 | 0.949 | 0.961 | 0.969 | 0.967 | 0.978 | 0.982 | 0.987
12 | CC[C@H](CO)Nc1nc(NCc2ccccc2)c2ncn(C(C)C)c2n1 [Roscovitine (Seliciclib, CYC202)] | 0.0612 | 0.034 | -0.0433 | -0.134 | -0.0928 | -0.0155 | -0.074 | -0.195 | 0.0751 | 0.0434 | 0.0188 | -0.143 | -0.0194 | -0.0523 | -0.0745 | -0.157 | 0.0443 | 0.0516 | 0.0573 | 0.114 | -0.105 | 0.0161 | -0.0091 | -0.013 | 0.429 | 0.539 | 0.544 | 0.554 | 0.49 | 0.54 | 0.55 | 0.531
13 | C[C@H](NC(=O)Cc1cc(F)cc(F)c1)C(=O)N[C@@H]1C(=O)N(C)c2ccccc2-c2ccccc21 | -0.0485 | -0.0319 | -0.0413 | 0.0451 | -0.0641 | -0.0187 | -0.0724 | -0.157 | -0.258 | -0.261 | -0.314 | -0.599 | -0.307 | -0.355 | -0.331 | -0.429 | -0.062 | -0.041 | -0.0625 | -0.0177 | -0.026 | 0.0466 | 0.00781 | -0.0375 | 0.291 | 0.422 | 0.458 | 0.48 | 0.298 | 0.4 | 0.412 | 0.389
14 | FC(F)c1nc2ccccc2n1-c1nc(N2CCOCC2)nc(N2CCOCC2)n1 | 0.143 | 0.0834 | 0.0466 | 0.0263 | 0.437 | 0.399 | 0.349 | 0.367 | 0.208 | 0.164 | 0.161 | 0.106 | 0.823 | 0.782 | 0.766 | 0.718 | 0.0955 | 0.119 | 0.149 | 0.22 | 0.282 | 0.348 | 0.331 | 0.393 | 0.45 | 0.529 | 0.568 | 0.572 | 0.763 | 0.779 | 0.782 | 0.761
